Holding throughout (design): scale not given: direction of the effect not stated beside the values
The target in test [1] is Protein translocase subunit SecA (Escherichia coli (strain K12)) (UniProt P10408). Briefly: Assay to Identify E. coli SecA ATPase Inhibitors. Format: functional. To be noted: 30 µM.
Test [2] addresses T1, Ubiquitin-activating enzyme e1, putative (Leishmania donovani (strain BPK282A1)) (UniProt E9BSI1).
T1 sequence (whole entry): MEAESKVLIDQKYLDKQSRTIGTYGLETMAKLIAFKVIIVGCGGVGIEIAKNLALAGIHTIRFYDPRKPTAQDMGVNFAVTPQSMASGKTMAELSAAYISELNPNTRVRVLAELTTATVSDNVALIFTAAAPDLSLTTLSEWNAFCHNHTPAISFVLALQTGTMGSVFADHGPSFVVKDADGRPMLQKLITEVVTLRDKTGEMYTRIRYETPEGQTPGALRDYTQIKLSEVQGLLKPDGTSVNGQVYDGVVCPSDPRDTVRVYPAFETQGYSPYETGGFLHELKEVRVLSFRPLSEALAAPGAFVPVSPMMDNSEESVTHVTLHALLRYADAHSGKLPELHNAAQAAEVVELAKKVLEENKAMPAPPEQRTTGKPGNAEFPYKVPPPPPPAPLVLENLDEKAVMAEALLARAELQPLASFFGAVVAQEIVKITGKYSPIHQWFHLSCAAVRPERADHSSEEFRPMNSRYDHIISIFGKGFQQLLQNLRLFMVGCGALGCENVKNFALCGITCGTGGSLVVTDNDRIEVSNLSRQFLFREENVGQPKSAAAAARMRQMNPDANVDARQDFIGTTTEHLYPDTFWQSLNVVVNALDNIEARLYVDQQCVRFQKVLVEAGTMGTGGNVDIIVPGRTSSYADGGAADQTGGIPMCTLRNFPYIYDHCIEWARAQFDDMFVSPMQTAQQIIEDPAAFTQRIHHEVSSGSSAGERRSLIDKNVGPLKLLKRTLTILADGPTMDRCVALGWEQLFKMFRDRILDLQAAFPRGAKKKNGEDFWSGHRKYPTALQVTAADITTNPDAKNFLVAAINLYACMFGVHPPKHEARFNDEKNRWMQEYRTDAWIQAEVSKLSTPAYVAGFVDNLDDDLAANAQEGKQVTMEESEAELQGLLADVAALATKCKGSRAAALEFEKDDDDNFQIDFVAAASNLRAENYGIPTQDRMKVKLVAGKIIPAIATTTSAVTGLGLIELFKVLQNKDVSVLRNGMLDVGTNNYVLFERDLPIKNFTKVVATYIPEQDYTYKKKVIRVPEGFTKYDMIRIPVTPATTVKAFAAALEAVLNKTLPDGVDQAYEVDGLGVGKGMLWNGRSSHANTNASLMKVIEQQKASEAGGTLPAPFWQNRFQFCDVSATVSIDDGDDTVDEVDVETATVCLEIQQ
Briefly: Leishmania donovani Ubiquitin Activating Enzyme (LdE1). Format: functional. The settings on record: 30 µM.

Test [3] concerns the target AMP-activated protein kinase, AMPK (Homo sapiens) (UniProt P54646+O43741+P54619+Q9UGJ0+Q9Y478+Q13131+Q9UGI9). The experiment in a line: AMP-dependent Kinase enzyme assay. An in vitro enzyme assay that detects ADP turnover that is directly proportional to AMPK activity. This uses naive AMPK that is activated during the assay with MK-8722. Format: functional. The settings on record: 30 µM.

Test [4] concerns the target Sialic acid-binding Ig-like lectin 9 (Homo sapiens) (UniProt Q9Y336). Briefly: Hs-Siglec9 ALPHAscreen SOP 20170721. To be noted: 10 µM. (Bead proximity is the source of the signal in Alpha formats.)
In test [5] the test system is Trypanosoma cruzi. The experiment in a line: Trypanosoma cruzi phosphomannomutase and mannose-1-phosphate guanylyltransferase assay. To be noted: 10 µM. The class given is functional.
The target in test [6] is T2, Arginase-2, mitochondrial (Homo sapiens) (UniProt P78540).
T2 sequence (whole entry): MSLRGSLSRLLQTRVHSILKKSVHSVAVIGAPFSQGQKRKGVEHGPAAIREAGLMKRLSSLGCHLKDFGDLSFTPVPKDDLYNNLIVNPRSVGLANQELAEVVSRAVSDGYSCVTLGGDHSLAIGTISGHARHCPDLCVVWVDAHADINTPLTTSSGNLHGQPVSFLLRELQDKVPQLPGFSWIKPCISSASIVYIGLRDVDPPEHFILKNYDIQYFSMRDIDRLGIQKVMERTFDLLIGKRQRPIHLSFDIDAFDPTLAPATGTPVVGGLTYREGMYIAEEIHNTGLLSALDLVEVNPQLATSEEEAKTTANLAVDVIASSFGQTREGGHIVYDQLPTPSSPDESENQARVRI
The experiment in a line: in vitro enzyme assay to detect the production of urea directly proportional to the activity of Arginase II. Further: in the data most compounds retested in dose-response had high values. The class given is functional. To be noted: 33.3 µM.

In test [7] the target is T3, Proteasome subunit beta (Trypanosoma cruzi) (UniProt O96673).
T3 sequence (whole entry): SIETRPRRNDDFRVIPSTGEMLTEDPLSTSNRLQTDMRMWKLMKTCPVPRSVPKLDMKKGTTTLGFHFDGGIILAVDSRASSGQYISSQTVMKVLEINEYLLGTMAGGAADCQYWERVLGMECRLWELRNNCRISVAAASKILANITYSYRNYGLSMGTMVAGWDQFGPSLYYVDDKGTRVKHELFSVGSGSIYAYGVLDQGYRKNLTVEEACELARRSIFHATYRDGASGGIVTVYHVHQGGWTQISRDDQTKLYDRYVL
Briefly: Trypanosoma cruzi proteasome chymotrypsin-like activity (TcProtChymo) assay. Further: in the data most compounds retested in dose-response had high values. The class given is functional. The settings on record: 9.37 µM.

The species named for test [8] is Homo sapiens. Briefly: To identify inhibition of the IFN signalling (Jak-Stat) pathway via expression of an eGFP reporter gene under the control of an IFN-stimulated response element (ISRE) containing MxA promoter. To be noted: 30 µM. Format: functional. Background: A reporter such as luciferase makes a cellular process visible.
Test [9] addresses T4, Tyrosyl-tRNA synthetase, putative (Trypanosoma cruzi (strain CL Brener)) (UniProt Q4DSP6).
T4 sequence (whole entry): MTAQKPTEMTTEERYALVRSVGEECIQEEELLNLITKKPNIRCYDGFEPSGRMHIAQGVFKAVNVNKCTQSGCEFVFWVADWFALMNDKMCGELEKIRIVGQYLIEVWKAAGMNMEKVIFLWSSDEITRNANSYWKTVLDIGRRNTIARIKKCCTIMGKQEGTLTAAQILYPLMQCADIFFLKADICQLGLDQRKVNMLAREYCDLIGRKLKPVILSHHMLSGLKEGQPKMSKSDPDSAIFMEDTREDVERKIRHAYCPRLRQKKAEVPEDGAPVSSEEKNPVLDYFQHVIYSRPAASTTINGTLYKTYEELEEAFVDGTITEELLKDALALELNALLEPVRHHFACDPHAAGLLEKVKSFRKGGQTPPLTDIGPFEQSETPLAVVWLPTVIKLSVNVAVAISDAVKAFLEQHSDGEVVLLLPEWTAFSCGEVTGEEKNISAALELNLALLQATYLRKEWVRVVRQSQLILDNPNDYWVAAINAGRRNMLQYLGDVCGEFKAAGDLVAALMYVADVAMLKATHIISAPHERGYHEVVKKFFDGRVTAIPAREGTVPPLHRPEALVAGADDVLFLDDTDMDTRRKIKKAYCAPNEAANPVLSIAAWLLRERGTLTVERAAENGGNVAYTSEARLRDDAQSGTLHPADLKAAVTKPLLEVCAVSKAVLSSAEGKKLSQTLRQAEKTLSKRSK
Briefly: Trypanosoma cruzi tyrosyl tRNA synthetase (TcYRS) _High Tyrosine SOP. Further: in the data most compounds retested in dose-response had high values. Format: functional. The settings on record: 30 µM.

Test [10] deals with T4, Tyrosyl-tRNA synthetase, putative (Trypanosoma cruzi (strain CL Brener)). The experiment in a line: Trypanosoma cruzi tyrosyl tRNA synthetase (TcYRS) SOP. The class given is functional. The settings on record: 30 µM.
In test [11] the target is Chromo domain-containing protein 1 (Saccharomyces cerevisiae (strain ATCC 204508 / S288c) (Baker's yeast)) (UniProt P32657). Briefly: ScCHD-1 Enzyme Inhibition Assay. Further: in the data most compounds retested in dose-response had high values. The class given is functional. The settings on record: 30 µM.

For some assays here: Entries with a potency or affinity are not part of this list.

10 compounds from ChEMBL document CHEMBL3988442, “University of Dundee, Small-Polar-MMV Screening Library” (2021) can be followed below.

Chromo domain-containing protein 1 (Saccharomyces cerevisiae (strain ATCC 204508 / S288c) (Baker's yeast)), sequence (P32657 whole entry, the tested form may be a part): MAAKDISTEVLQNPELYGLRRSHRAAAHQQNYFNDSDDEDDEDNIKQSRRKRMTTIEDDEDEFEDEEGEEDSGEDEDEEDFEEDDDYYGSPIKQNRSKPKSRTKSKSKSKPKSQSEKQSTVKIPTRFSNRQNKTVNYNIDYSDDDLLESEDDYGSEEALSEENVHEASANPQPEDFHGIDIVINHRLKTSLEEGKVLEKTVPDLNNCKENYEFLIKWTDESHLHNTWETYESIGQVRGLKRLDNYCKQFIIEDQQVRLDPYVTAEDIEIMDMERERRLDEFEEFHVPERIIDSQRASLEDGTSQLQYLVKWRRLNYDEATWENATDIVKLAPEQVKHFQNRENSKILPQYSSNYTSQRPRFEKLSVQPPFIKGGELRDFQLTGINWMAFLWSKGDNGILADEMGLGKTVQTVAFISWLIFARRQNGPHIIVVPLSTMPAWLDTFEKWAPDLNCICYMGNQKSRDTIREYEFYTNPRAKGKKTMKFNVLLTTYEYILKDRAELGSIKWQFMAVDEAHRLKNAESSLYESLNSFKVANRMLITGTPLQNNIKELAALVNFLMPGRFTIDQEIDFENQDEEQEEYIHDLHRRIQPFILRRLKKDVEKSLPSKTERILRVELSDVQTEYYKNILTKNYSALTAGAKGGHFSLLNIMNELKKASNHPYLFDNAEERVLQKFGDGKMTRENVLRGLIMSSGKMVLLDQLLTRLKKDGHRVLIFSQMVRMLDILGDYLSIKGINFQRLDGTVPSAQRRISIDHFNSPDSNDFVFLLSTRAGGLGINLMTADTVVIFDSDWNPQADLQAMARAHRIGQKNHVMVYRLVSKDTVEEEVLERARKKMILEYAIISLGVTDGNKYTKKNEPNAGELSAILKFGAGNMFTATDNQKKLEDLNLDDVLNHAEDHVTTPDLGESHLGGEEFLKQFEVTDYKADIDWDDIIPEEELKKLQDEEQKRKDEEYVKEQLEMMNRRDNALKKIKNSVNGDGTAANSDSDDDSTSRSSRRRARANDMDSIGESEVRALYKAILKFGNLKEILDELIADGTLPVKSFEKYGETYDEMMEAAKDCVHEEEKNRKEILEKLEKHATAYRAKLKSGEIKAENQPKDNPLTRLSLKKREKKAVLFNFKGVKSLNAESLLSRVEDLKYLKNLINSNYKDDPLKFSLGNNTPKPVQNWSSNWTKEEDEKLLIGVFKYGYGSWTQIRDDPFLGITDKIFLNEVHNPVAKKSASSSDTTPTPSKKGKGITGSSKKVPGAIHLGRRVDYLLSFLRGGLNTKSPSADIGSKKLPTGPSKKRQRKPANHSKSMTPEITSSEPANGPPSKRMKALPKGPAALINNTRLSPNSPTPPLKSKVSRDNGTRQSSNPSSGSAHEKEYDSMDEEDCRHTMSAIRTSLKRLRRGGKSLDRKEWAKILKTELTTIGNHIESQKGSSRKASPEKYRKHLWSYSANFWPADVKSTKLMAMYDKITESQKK
Sialic acid-binding Ig-like lectin 9 (Homo sapiens), sequence (Q9Y336 whole entry): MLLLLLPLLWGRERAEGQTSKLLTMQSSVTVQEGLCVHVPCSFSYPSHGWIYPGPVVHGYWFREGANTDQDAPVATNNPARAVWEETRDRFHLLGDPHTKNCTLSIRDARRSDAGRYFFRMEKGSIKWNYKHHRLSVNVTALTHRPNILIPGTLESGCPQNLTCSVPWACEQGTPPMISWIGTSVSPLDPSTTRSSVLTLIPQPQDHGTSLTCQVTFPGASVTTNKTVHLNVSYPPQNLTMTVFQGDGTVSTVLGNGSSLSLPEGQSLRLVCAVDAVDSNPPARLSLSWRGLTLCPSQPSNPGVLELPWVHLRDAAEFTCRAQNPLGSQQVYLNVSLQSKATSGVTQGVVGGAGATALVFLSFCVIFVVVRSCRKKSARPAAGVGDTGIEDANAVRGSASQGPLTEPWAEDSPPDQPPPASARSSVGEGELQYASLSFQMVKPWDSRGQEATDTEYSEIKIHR
Protein translocase subunit SecA (Escherichia coli (strain K12)), sequence (P10408 whole entry): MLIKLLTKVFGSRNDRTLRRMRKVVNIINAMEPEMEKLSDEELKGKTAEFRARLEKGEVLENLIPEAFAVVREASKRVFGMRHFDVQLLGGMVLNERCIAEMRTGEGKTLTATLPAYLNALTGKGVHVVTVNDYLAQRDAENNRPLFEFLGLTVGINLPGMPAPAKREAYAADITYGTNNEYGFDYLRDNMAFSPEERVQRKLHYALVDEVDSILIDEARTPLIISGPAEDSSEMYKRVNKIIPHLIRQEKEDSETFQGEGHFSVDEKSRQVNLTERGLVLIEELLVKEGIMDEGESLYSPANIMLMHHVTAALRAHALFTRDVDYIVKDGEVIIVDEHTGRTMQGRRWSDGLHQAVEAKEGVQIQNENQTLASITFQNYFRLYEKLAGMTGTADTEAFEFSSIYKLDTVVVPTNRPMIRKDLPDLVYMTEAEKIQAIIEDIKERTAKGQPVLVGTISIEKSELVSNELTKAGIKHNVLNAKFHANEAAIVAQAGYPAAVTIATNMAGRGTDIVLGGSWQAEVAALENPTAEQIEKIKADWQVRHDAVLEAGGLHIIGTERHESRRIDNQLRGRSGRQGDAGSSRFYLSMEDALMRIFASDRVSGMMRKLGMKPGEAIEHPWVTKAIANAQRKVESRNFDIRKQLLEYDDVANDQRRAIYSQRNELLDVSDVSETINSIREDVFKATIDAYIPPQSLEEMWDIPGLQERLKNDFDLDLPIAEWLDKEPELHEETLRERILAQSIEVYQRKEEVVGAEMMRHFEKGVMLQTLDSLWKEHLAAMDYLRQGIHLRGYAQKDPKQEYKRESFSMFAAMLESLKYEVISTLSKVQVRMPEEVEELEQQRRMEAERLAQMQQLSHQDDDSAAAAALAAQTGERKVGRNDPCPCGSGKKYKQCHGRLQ

Consider `CN(C)c1ccc(CCCNC(=O)Nc2ccc(C#N)cc2)cc1`, for which the Percent Effect in test [1] came out at 1.86%; in [2], 8.11%; in test [3], 2.26%; in [4], 11.1%; in test [5] it was 3.86%; in test [6], 11.4%. Besides, the Percent Effect in [7] was 15.7%; in test [8], 72%; in [9], 5.82%; in [10] it was 14.6%; in test [11], -5.31%.

As to `COCCNC(=O)NCCc1ccn(-c2ccccc2)n1`, the Percent Effect in test [1] is -3.6%; in test [2], -3.8%; in [3], 7.66%; in [4], 4.04%; in test [5], 5.64%; in test [6], -0.215%. For the same compound, the Percent Effect in test [7] is 13.7%; in test [8] it was 5.09%; in test [9], -4.17%; in [10], 10.1%; in test [11] it was -16.7%.

For the compound `CNc1nc(CNC(=O)Nc2ccccc2SC)cs1`, the Percent Effect in test [1] was 1.51%; in test [2], -2.63%; in test [3], -1.33%; in [4], 0.229%; in [5], -2.07%; in test [6] it was 3.83%. In addition, the Percent Effect was 7.69% in test [7]; 10.1% in [8]; 1.47% in test [9]; 4.88% in test [10]; 3.33% in [11].

On to `Cc1nc(C2CCCN2CC(=O)N2CCCc3ccccc32)no1` (stereo not given), for which the Percent Effect was -2.99% in test [1]; -13.2% in test [2]; -3.99% in [3]; 5.27% in [4]; 6.77% in test [5]; 3.45% in test [6]. The Percent Effect in [7] was 0%; in test [8] it was 6.64%; in test [9] it was 4.41%; in test [10] it was 4.88%; in test [11], -4.73%.

As to `COCCN(Cc1ccoc1)C(=O)c1cccnc1SC`, the Percent Effect is -1.15% in test [1]; 5.2% in test [2]; 9.17% in test [3]; 2.43% in test [4]; -4.24% in test [5]; 7.1% in test [6]. Besides, the Percent Effect in [7] was 1.04%; in test [8], 1.32%; in test [9] it was 3.17%; in test [10], 6.41%; in test [11] it was -5.39%.

`CC(C)c1nnc2n1CCN(CCCS(=O)(=O)c1ccccc1)C2`: the Percent Effect in [1] was -2.39%; in [2], 7.79%; in test [3], 4.29%; in test [4], 7.26%; in test [5], 6.18%; in [6] it was -4.27%. In addition, the Percent Effect in test [7] is 7.94%; in test [8], 0.936%; in test [9], 1.94%; in [10], 14.6%; in [11] it was -8.88%.

With `O=C(NCC(O)c1ccc(F)c(F)c1)c1cccnc1OCC(F)(F)F` (stereo not given), the Percent Effect in test [1] is -4.25%; in test [2], 19.2%; in test [3] it was 10.1%; in test [4], 8.21%; in [5] it was 7.94%; in [6], -2%. Moreover, the Percent Effect was 15.8% in [7]; 5.47% in test [8]; 4.17% in [9]; 16.1% in test [10]; -4.84% in test [11].

With `COCC(=O)N1CC[C@@H]2O[C@H](COCc3ccncc3)CC[C@@H]21`, the Percent Effect in [1] is -3.69%; in [2], 18.9%; in test [3] it was 10.4%; in test [4] it was -8.21%; in test [5], -4.2%; in [6] it was 9.24%. Further, the Percent Effect in test [7] is 16.6%; in [8], -0.209%; in [9], 1.08%; in [10], 17.9%; in test [11] it was -0.872%.

For the compound `CCc1ncc2c(n1)CN(Cc1nc(C)c(C)o1)CC2`, the Percent Effect in [1] was -3.48%; in test [2] it was 2.74%; in [3], -53%; in [4], -5.63%; in test [5] it was -1.76%; in test [6], 6.82%. Moreover, the Percent Effect in test [7] is 9.94%; in test [8] it was 10.1%; in test [9], 5.38%; in test [10], 10%; in [11], -5.18%.

As for `CCC1CCCN(C(=O)Cc2csc(-c3ncccn3)n2)C1` (stereo not given), the Percent Effect is -2.19% in test [1]; 21.1% in test [2]; 0.0664% in test [3]; -8.02% in [4]; 5.26% in test [5]; -1.92% in test [6]. Also, the Percent Effect is 24.1% in test [7]; 25.1% in test [8]; 5.39% in test [9]; 17.1% in test [10]; -12.4% in test [11].
